Reference: PubChem BioAssay AID977606 (Broad Institute, 2014)
About 430 (29%) of roughly 1,500 compounds were called active. Only a sample is shown. Entries with a potency or affinity are not part of this list. A number with no mark means an inactive call. The rule behind the calls is not given here.

Test: insulin secretion activators without glucose, dose response, counter-screen for glucose-dependent insulin secretion activators, cell-based, INS-1E, Gaussia luciferase, luminescence, cherry-pick (AID 977606);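 note: 0% = median of neutral control wells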
Settings: INS-1E Gaussia luciferase insulin secretion, no glucose, 100% = twice neutral-control luminescence; series mostly up to 35 µM; activation: at the top concentration

Going from `CCCN(Cc1nnc(-c2ccccc2Cl)o1)C(=O)c1cc2ccccc2o1` to `CCN(CC)C(=O)n1c(Cc2ccccc2)nc2ccccc21`, the “activation” value rises from -3.92% to 12.5%.

Compared with `c1ccc2nc3c(nc2c1)c1ccccc1n3CCN1CCOCC1`, `O=C(c1cc(-c2ccccc2)nc2ccccc12)N1CCCC1` is lower in “activation” value: 5.65% for the first, -4.1% for the second.

First: COc1ccc(CCN(C)C(=O)C(CCSC)NC(=O)c2ccco2)cc1OC (stereo not drawn)
Second: COc1ccc(CCN(C)C(=O)Cn2c(=O)oc3ccccc32)cc1OC
The “activation” value of the first is higher: 2.04% for the first, -4.62% for the second.

First: CC(=O)Nc1ccc(S(=O)(=O)Nc2ccc3c(c2)n(C)c(=O)n3C)c(C)c1
Second: CN1CCSc2ccc(C(=O)Nc3cccc(F)c3)cc21
The “activation” value of the first is higher: 3.77% for the first, -8.84% for the second.

Compared with `COc1nc(N2CCOCC2)nc(-n2cccc2)n1`, `CC(C)Oc1ccc(C(=O)CCN2CCOCC2)cc1` is higher in “activation” value: -0.551% for the first, 2.3% for the second.

Compared with `COc1ccc(S(=O)(=O)N(C)c2ccc(C(=O)NCC3CCCO3)cc2)cc1OC` (stereo not drawn), `CN(c1ccc(F)cc1)S(=O)(=O)c1ccc(Cl)c(C(=O)NCC2CCCO2)c1` (stereo not drawn) is lower in “activation” value: 6.43% for the first, -1.9% for the second.

Compared with `COc1ccc(-c2nc(CCNC(=O)c3ccco3)cs2)cc1OC`, `COc1ccc(-c2nc(-c3cccnc3)no2)cc1OC` is higher in “activation” value: -0.006% for the first, 4.11% for the second.

First: CCOc1cc(NC(=O)c2ccco2)c(OCC)cc1NC(=O)c1cc(OC)c(OC)c(OC)c1
Second: COc1ccc(-c2c(NC(=O)c3ccco3)oc3ccc(Cl)cc3c2=O)cc1
The “activation” value of the first is lower: -13.1% for the first, -3.48% for the second.

Compared with `CCC(=O)Nc1cc2nn(-c3ccc(OC)cc3)nc2cc1C`, `COc1ccc(C(=O)Nc2nnc(-c3cccs3)s2)cc1` is lower in “activation” value: -3.71% for the first, -8.39% for the second.

Compared with `Cc1ccc(C2(C)NC(=O)N(CC(=O)Nc3ccc(-c4nc5ccc(C)cc5s4)cc3)C2=O)cc1` (stereo not drawn), `Cc1ccc(NCc2cccc(B(O)O)c2)cc1` is lower in “activation” value: -15.2% for the first, -15.8% for the second.

Compared with `Cc1ccnc(NC(=O)CNC(=O)c2ccco2)c1`, `O=C(CNC(=O)c1ccco1)N/N=C/c1ccc(C(=O)O)cc1` is higher in “activation” value: -10.1% for the first, 13.5% for the second.

Compared with `COc1ccc(S(=O)(=O)N2CCCCC2)cc1NC(=O)C1CC1C` (stereo not drawn), `O=S(=O)(c1ccc(=S)[nH]c1)N1CCCCCC1` is lower in “activation” value: 26.7% for the first, -9.77% for the second.

Going from `CC(Oc1ccc2c3c(c(=O)oc2c1)CCCC3)C(=O)NCc1cccnc1` (stereo not drawn) to `CCOc1ncccc1C(=O)NCc1cccc(OC)c1`, the “activation” value rises from -13% to -7.01%.

Compared with `Cc1ccc(Nc2ncnc3sccc23)c(C)c1`, `Cc1ccc(-c2cnc3cccnn23)cc1F` is higher in “activation” value: -5.06% for the first, 20% for the second.

Compared with `O=C(CN1C(=O)NC(Cc2c[nH]c3ccccc23)C1=O)NCCc1ccccc1` (stereo not drawn), `Cc1sc2ncn(CC(=O)NCc3ccccc3)c(=O)c2c1C` is higher in “activation” value: 0.275% for the first, 3.79% for the second.

Going from `O=C(Nc1nnc(CCS(=O)(=O)c2ccc3ccccc3c2)s1)c1cccs1` to `CCc1nnc(NC(=O)C(c2ccccc2)c2ccccc2)s1`, the “activation” value falls from 1.61% to -6.83%.

First: O=C(Nc1ccc(NC(=O)c2cccs2)cc1)c1ccc(Br)o1
Second: O=C(O)CC(CC(=O)Nc1ccc(C(=O)O)cc1)c1ccccc1 (stereo not drawn)
The “activation” value of the first is higher: -6.3% for the first, -19.9% for the second.

First: CS(=O)(=O)N1CCCCC1c1cc(C(=O)Nc2cccc(C#N)c2)no1 (stereo not drawn)
Second: CS(=O)(=O)N1CCCCC1c1cc(C(=O)Nc2cccc3c2CCCC3)no1 (stereo not drawn)
The “activation” value of the first is higher: 3.77% for the first, 0.303% for the second.

Going from `COc1cc(Cl)c(C)cc1NC(=O)c1ccccc1NC(=O)CN1CCN(C(C)=O)CC1` to `O=C(COC(=O)c1cccnc1Cl)Nc1cc(S(=O)(=O)N2CCCCCC2)ccc1Cl`, the “activation” value falls from -5.13% to -11.2%.

Compared with `Cc1cc(C)nc(NC(=O)c2ccc(Cl)cc2Cl)n1`, `Cc1ccc(S(=O)(=O)Nc2nc(C)cc(NN)n2)cc1` is higher in “activation” value: -13.6% for the first, 7.55% for the second.

Going from `COCCN(CCOC)Cc1cc(=O)oc2cc(C)c(C)cc12` to `COc1cccc2cc(-c3cc(=O)oc4cc(C)c(O)cc34)oc12`, the “activation” value falls from 19.4% to -14.2%.

Going from `O=C1NC(=O)C2(CCCCC2C2CCCCC2)N1` (stereo not drawn) to `CC(=O)c1ccc(OCC(=O)N(C2CCCCC2)C2CCS(=O)(=O)C2)cc1` (stereo not drawn), the “activation” value rises from -0.57% to 4.75%.

First: COc1ccccc1CNC(=O)CCS(=O)(=O)Cc1ccc(C)cc1
Second: CCN(c1ccccc1)S(=O)(=O)c1ccc(OC)c(OC)c1
The “activation” value of the first is higher: 7.48% for the first, -4.43% for the second.

First: Cc1cc(C)c(CSc2nnnn2-c2ccc(C(=O)O)cc2)c(C)c1
Second: Cc1cc2nc(-c3ccccc3O)[nH]c2cc1C
The “activation” value of the first is lower: -5.78% for the first, 3.89% for the second.

First: CC(C)c1cc(C(C)C)n2nc(N)nc2n1
Second: CCn1nc(C)c(NC(=O)c2cnn3c(C(F)F)cc(-c4ccccc4)nc23)c1C
The “activation” value of the first is higher: -3.96% for the first, -12.6% for the second.

First: Cc1ccc(C(=O)N2CCN3C(=O)c4ccccc4C23c2ccccc2)cc1 (stereo not drawn)
Second: Cc1ccc(S(=O)(=O)/N=C(/Nc2cccc(O)c2)c2ccccc2)cc1
The “activation” value of the first is lower: 1.92% for the first, 1.93% for the second.

First: COc1cc2cnc(-c3cccnc3)cc2cc1OC
Second: COc1cc2[nH]c(-c3ccc(C)cc3)cc(=O)c2cc1OC
The “activation” value of the first is higher: -6.43% for the first, -15.4% for the second.

Going from `Cc1ccc(S(=O)(=O)NCc2csc(-c3cccs3)n2)cc1` to `c1csc(CNc2nc(Oc3ccncc3)c3sccc3n2)c1`, the “activation” value falls from 13.5% to -11%.

Going from `O=C(Cn1[nH]c(=O)c2ccccc2c1=O)OCC(=O)c1ccc(F)cc1` to `COc1ccc(-c2[nH]c3ccccc3c2SCCN)cc1`, the “activation” value rises from -5.33% to 1.51%.

Compared with `C=CCN(CC=C)S(=O)(=O)c1ccc(C(=O)Nc2sc3c(c2C(N)=O)CCCCC3)cc1`, `O=C(O)c1c(NC(=O)N2CCOCC2)sc2c1CCCC2` is lower in “activation” value: 23.2% for the first, -6.11% for the second.

Compared with `CCN(Cc1ccccc1)S(=O)(=O)c1ccccc1Br`, `Cc1cccc(NCc2ccccc2)c1` is higher in “activation” value: -6.72% for the first, -3.91% for the second.

Compared with `CCOCCCNC(=O)c1oc2ccc3c(c2c1C)C(O)CC(C)(C)O3` (stereo not drawn), `CC(=O)Nc1c(C(=O)C2CC2)oc2ccccc12` is lower in “activation” value: 0.062% for the first, -4.6% for the second.

Going from `NC(=O)c1ncn([C@@H]2O[C@H](C(=O)N[C@H](Cc3ccccc3)C(=O)O)[C@@H](O)[C@H]2O)n1` to `CN(C(=O)[C@H]1O[C@@H](n2cnc(C(N)=O)n2)[C@H](O)[C@@H]1O)c1ccccc1`, the “activation” value rises from -1.16% to 6.71%.

First: CCc1nc2c(OCc3ccccc3C(=O)OC)cccn2c1N(C)C(=O)c1ccncc1
Second: CCc1nc2c(OCc3ccccc3C)cccn2c1N(C)C(=O)c1ccco1
The “activation” value of the first is lower: -2.47% for the first, 0.871% for the second.

First: Cc1cccc(C)c1NC(=O)C1c2ccccc2Oc2ccccc21
Second: Cc1ccccc1Nc1c(-c2ccncc2)nc2ccc(Cl)cn12
The “activation” value of the first is higher: 26.8% for the first, -2.55% for the second.

Going from `O=c1[nH]c2cc(Cl)ccc2n(CCNc2ncc(C(F)(F)F)cc2Cl)c1=O` to `O=c1c(Cc2ccc(Cl)cc2Cl)c(O)ccn1CC(F)(F)F`, the “activation” value falls from 7.49% to -4.12%.

First: Nn1c(C2CCCCC2)nc2ccccc2c1=O
Second: O=C(O)c1ccc(/C=N/n2c(C3CCCCC3)n[nH]c2=S)cc1
The “activation” value of the first is lower: -1.68% for the first, 5.52% for the second.

Compared with `CNC(=O)c1cc(C(=O)c2ccccc2Br)c[nH]1`, `Cc1ccccc1C(=O)NC1CCSC1=O` (stereo not drawn) is higher in “activation” value: -15.6% for the first, 17.9% for the second.

Going from `CSc1ccc(C(=O)C2CCCN(C(=O)c3ccc4c(c3)no[n+]4[O-])C2)cc1` (stereo not drawn) to `O=C(c1ccc2c(c1)OCO2)N1CCc2ccccc2C1`, the “activation” value falls from -3.61% to -4.16%.

Going from `CCC(=O)Nc1cc(C(C)(C)C)ccc1C(C)=O` to `O=C(Cn1cc(C(F)(F)F)ccc1=O)NCC1CCCO1` (stereo not drawn), the “activation” value rises from 2.29% to 14.9%.

First: O=c1c(C(c2ccccc2)c2c(O)sc3ccccc3c2=O)c(O)sc2ccccc12
Second: COc1ccc2c(c1)C(C)(Cc1ccc(C(=O)c3ccccc3)cc1)C(=O)N2 (stereo not drawn)
The “activation” value of the first is lower: -2.79% for the first, -0.179% for the second.

First: Cn1c(=O)c2c(nc3n2CCCN3CCc2ccccc2)n(C)c1=O
Second: CCCn1c2ccccc2c2cn[nH]c(=O)c21
The “activation” value of the first is higher: 18.9% for the first, -1.74% for the second.

First: O=C1CSC(c2ccccc2)N1c1ccc(F)cc1F (stereo not drawn)
Second: C[C@H]1[C@@H](c2ccccc2)Oc2c(Cl)cccc2S(=O)(=O)N1C
The “activation” value of the first is lower: -1.91% for the first, 7.53% for the second.

Going from `COc1ccc(N2CC(C(=O)N3CCc4ccccc43)CC2=O)cc1` (stereo not drawn) to `COc1cccc(CNC(=O)c2cccnc2Sc2ccccc2)c1`, the “activation” value rises from -13.9% to -13.5%.

Going from `CCc1nc2c(OCCC3CCCCC3)cccn2c1N(C)C(=O)c1ccco1` to `O=C(NC1CCCCC1)c1cccnc1Sc1ccccc1`, the “activation” value falls from 0.816% to -16%.

Compared with `CC1CCN(C(=O)c2cccc(S(=O)(=O)N3CCN(c4ccccc4)CC3)c2)CC1`, `CN1CCN(c2ccc(CNC(=O)C3(C)Cc4c(-c5ccccc5)ccnc4O3)cc2)CC1` (stereo not drawn) is lower in “activation” value: 5.82% for the first, -11.3% for the second.

First: CC(=O)NN1C(=O)c2ccccc2NC1c1ccccc1O (stereo not drawn)
Second: Cc1c(-c2cccc(Cl)c2)nc2ccccc2c1C(=O)NC1CC1
The “activation” value of the first is higher: 0.677% for the first, -6.74% for the second.

Going from `COc1ccc(C(=O)Nc2nnc(-c3ccco3)s2)cc1` to `COc1ccc(-c2cc(NC=O)c3ncc(-c4ccc(OC)c(OC)c4)n3c2)cc1`, the “activation” value falls from -4.87% to -18.9%.

Compared with `CCCc1cc(NCC2CCCO2)n2c(nc3ccccc32)c1C#N` (stereo not drawn), `COc1ccc2[nH]c3c(NCCCN4CCCC4=O)ncnc3c2c1` is lower in “activation” value: 15.6% for the first, 5.89% for the second.

First: O=S(=O)(Nc1ncnc2sc3c(c12)CCC3)c1cc(F)ccc1F
Second: CC(=O)Nc1cc(-c2ccc(N3CCN(C)CC3)cc2)cn2c(-c3cccc(C(=O)N(C)C)c3)cnc12
The “activation” value of the first is lower: 7.27% for the first, 22.4% for the second.

Going from `COc1ccc(CN(C)C(=O)Cn2cc(C)c(=O)[nH]c2=O)cc1OC` to `CCOC(=O)c1nc(SC)n(C)c1C(=O)OCC`, the “activation” value falls from 15% to -13.2%.

Going from `O=C(Nc1ccc(S(=O)(=O)N2CCOCC2)cc1)c1ccc(=O)[nH]c1` to `O=C(NCc1ccc(Cl)cc1)c1cc(=O)[nH]c2ccc(S(=O)(=O)N3CCOCC3)cc12`, the “activation” value rises from -8.01% to 14.3%.

Compared with `CCNc1nc(NCC)nc(Nn2cnnc2)n1`, `FC(F)(F)c1cc(-c2ccccc2)nc(-n2cc(Cl)cn2)n1` is higher in “activation” value: -7.21% for the first, 5.23% for the second.

Compared with `Cc1ccc(/C=N/n2c(-c3cccnc3)n[nH]c2=S)s1`, `Cc1cc(C)cc(Cn2c3ccc(NC(=S)NCc4ccccc4F)cc3c(=O)n2C)c1` is lower in “activation” value: -14.7% for the first, -29.4% for the second.

Compared with `O=C(COc1ccccc1)N(Cc1cccc(F)c1)C1CCS(=O)(=O)C1` (stereo not drawn), `CC1CCC(NCCNC(=O)c2ccco2)CC1` (stereo not drawn) is lower in “activation” value: 4.65% for the first, -8.27% for the second.

First: O=C(CCN1CCOCC1)c1ccc(N2CCCCC2)cc1
Second: CC(=O)NC1C(=O)N(CCN2CCOCC2)c2ccc(Br)cc21 (stereo not drawn)
The “activation” value of the first is higher: -5.22% for the first, -9.58% for the second.

In the case of `Cc1c(OCC(=O)NCc2ccccn2)ccc2c3c(c(=O)oc12)CCCC3`, the “activation” value is reported as -14.3% [at 11 µM].
